# Data reported in ChEMBL document CHEMBL3988442, “University of Dundee, Small-Polar-MMV Screening Library” (2021).
# Among all 48,000 compounds or so, about 13,000 (27%) showed an effect of 50% or more. This is one part of the list.
# System: Wolbachia pipientis
# Assay: Anti-Wolbachia Cell-Based Screen
# Assay type: functional
# Set-up: scale not given: in the data most compounds retested in dose-response had high values
# Settings: 5 µM
row,Structure (SMILES),Percent Effect
1,NC(=O)c1cccc(CC2CCN(C(=O)CO)C2)c1 (stereo not drawn),-21.34%
2,CCc1nnc(CN(CC)C(=O)CCc2scnc2C)o1,-3.701%
3,CCN(CC)[C@@H]1CN(Cc2nccn2C)[C@@H]2CCCO[C@H]12.O=C(O)C(F)(F)F.O=C(O)C(F)(F)F.O=C(O)C(F)(F)F,-9.914%
4,COC(=O)N1CCCC(C(=O)Nc2ccccc2CN2CCCC2)C1 (stereo not drawn),22.7%
5,CC(C)c1noc(CN(C)C(=O)C2COc3ccccc3C2)n1 (stereo not drawn),-21.45%
6,CN(C)C(=O)CN1CC[C@H]2CN(C3CCOCC3)C[C@@H]2C1=O.O=C(O)C(F)(F)F,-33.67%
7,CC(C)Nc1ncc(-c2csc(NC(=O)C[C@H]3COCCN3)n2)cn1,64.22%
8,Cc1cc(C)n(CC2CCCN2C(=O)c2cc[nH]n2)n1 (stereo not drawn),9.629%
9,CC(C)(C)NC(=O)NCc1cnn2ccccc12,-7.455%
10,Cc1ncsc1C(=O)NCc1cccnc1N(C)CCc1ccccn1,6.517%
11,Cc1cc(C)nc(N2CCCC(c3cccc(-n4ccnc4)n3)C2)n1 (stereo not drawn),122.3%
12,Cc1cnn(C2CN(CC(=O)N(C)Cc3ccc(C)o3)C2)c1,-130.6%
13,COCCCN(C)S(=O)(=O)c1ccc(Cl)cc1C#N,-9.182%
14,CCC(C)NC(=O)Cn1ccc2c(C)nn(CC)c2c1=O (stereo not drawn),121.4%
15,CC(Cn1cncn1)NC(=O)c1cn(Cc2ccccc2F)nn1 (stereo not drawn),8.945%
16,CCOc1ccc2nc(CN3CCOC(CN)C3)ccc2c1 (stereo not drawn),8.772%
17,CCN1CCN(c2ncc(-c3cc(C)no3)c(-c3ccoc3C)n2)CC1,-0.7712%
18,CN(Cc1ccsc1)C(=O)Nc1cccnc1N1CCCC1,3.447%
19,CN1CCN(c2cccc(NC(=O)NCc3csc(N(C)C)n3)c2)C1=O,-9.852%
20,O=C(c1ccc2nncn2c1)N1CCSC2(CCCCC2)C1,-6.872%
21,O=C(N[C@H]1CN(c2nc(CO)cs2)C[C@@H]1C1CC1)C1CCCCC1,92.34%

row,Structure (SMILES),Percent Effect
1,Cc1cnc(N2CCC3(CC2)CC3CNC(=O)C2CCC2)nc1.O=C(O)C(F)(F)F (stereo not drawn),-2.894%
2,CCc1noc(CN2CCCN(C(N)=O)CC2)n1,-3.109%
3,Cc1cnccc1NCCNC(=O)C1CCCN(Cc2ccco2)C1 (stereo not drawn),5.628%
4,Cc1nc(C)n(C2CCCN(C(=O)CCCc3ccccn3)C2)n1 (stereo not drawn),81.77%
5,Cc1nnc2n1CCN(CC(=O)NC(C)c1ccc3ccccc3c1)C2 (stereo not drawn),-2.487%
6,Cc1ccsc1C(=O)N1CCCn2nnc(Cn3cccn3)c2C1,-8.648%
7,CC(CC(=O)O)CC(=O)Nc1sc2c(c1C(N)=O)CCc1ccccc1-2 (stereo not drawn),127.8%
8,O=C(c1ccco1)N1CCC2(CCCN(c3ncc(F)cn3)C2)C1 (stereo not drawn),95.74%
9,COCC(C)(CCO)NC(=O)Nc1c(F)cccc1Br (stereo not drawn),1.184%
10,CCn1ncnc1CN1CCc2[nH]cnc2C1c1ccccn1 (stereo not drawn),-9.23%
11,CCN1C[C@H]2CCN(C(C)=O)CC[C@H]2S1(=O)=O,7.241%
12,Cc1ccc2oc(C(=O)N3CCC(C(=O)N4CCCC4)CC3)cc2n1,-8.823%
13,O=C(NC1CCS(=O)(=O)C1)c1sccc1-c1ccc(F)cc1 (stereo not drawn),12.15%
14,CCC(C)S(=O)(=O)N1CCc2nc(C3CCNCC3)ncc2C1.Cl (stereo not drawn),105.9%
15,Cc1nc(Cn2nc(C3CCNCC3)n(Cc3ccccc3)c2=O)no1,-19.55%
16,CC(=O)NC1CCCN(C(=O)NCc2cccnc2)C1 (stereo not drawn),121%
17,CN(C)C(=O)CO[C@H]1CO[C@@]2(CCN(Cc3ccoc3)C2)C1,-7.87%
18,Cc1ccc(Nc2c(C#N)c(=O)n(C)c(=O)n2C)cc1F,8.024%
19,O=C(C1=CCCC1)N1CC[C@]2(C[C@H](OCc3cccnc3)CO2)C1.O=C(O)C(F)(F)F,-2.821%
20,O=C(NCCNc1ncccn1)NCc1cccc(OC(F)F)c1,-1.067%
21,Cc1nn(C)c(C)c1C1CCCN1C(=O)CCCn1cccn1 (stereo not drawn),12.2%

row,Structure (SMILES),Percent Effect
1,CC(Cn1ccnc1)NC(=O)N1CCN(Cc2cccs2)CC1 (stereo not drawn),97.63%
2,CN1CCCN(C(=O)c2cnsn2)c2cc(Cl)ccc21,103.8%
3,CC1CN(C(=O)CCc2cc(Br)cs2)CCO1 (stereo not drawn),-0.4778%
4,O=C(NCCCO)Nc1ccccc1,-6.748%
5,NCCCn1nc(C(F)(F)F)c2c1CCC2,77.67%
6,O=C(c1ccco1)N1CCOCC2(C1)CN(c1ccccc1)C(=O)CO2 (stereo not drawn),-13.67%
7,C[C@@H]1CN(C(=O)c2c[nH]c(=O)c(Cl)c2)CC[C@@]1(O)C1CCOCC1,3.711%
8,CCN(C)C(=O)c1ccc(N(C)Cc2cc(-c3cccnc3)no2)nc1,3.484%
9,Cc1nc(CN(C)C2CCN(Cc3ccc4c(c3)CCC4)C2)no1 (stereo not drawn),94.75%
10,Cc1ccc(CN2CCCN(Cc3cscn3)CC2)cc1,8.803%
11,COc1cc(F)c(C(=O)NCc2ccon2)c(F)c1,-19.7%
12,CNC(=O)C(C)(C)N1CCC[C@H]1C(=O)NC(C)(C)C,-3.15%
13,C/N=C1\c2cc3cc(OC)ccc3n2CCN1C.Cl,97.02%
14,Cc1cc(CN2CCC(N(C)Cc3nnc(C4CC4)n3C)C2)on1 (stereo not drawn),124.1%
15,COCCn1cc(NCc2c[nH]nc2-c2ccc(OC)cc2)cn1,-43.6%
16,O=C(NCC(F)(F)F)C(c1cccnc1)N1CCOCC1 (stereo not drawn),-10.65%
17,c1ccc(C(CC2CN(Cc3ncc[nH]3)CCO2)c2ccccc2)cc1 (stereo not drawn),116.4%
18,CO[C@H]1COCCN(C(=O)c2ccc(F)cc2)C1,0.8542%
19,O=C(CCN1C(=O)CCC1=O)Nc1ccc(OCC(F)(F)F)nc1,-54.38%
20,Cc1cc2c(cc1C)OC(C(=O)NCCNC(=O)C1CCCC1)C2 (stereo not drawn),-3.964%
21,CN1CCCC1CNC(=O)CCCOCc1ccccc1 (stereo not drawn),-8.407%
